In the library only some 2.3% were active in any assay of this set; here they are far more common.
M1 PAM = potentiates human M1 receptor response to acetylcholine. P11229. CHO-K1 hM1, Fluo-8 calcium fluorescence, ACh EC20; 0% = ACh EC20, 100% = maximal ACh. activation, % at 3 µM. 360,000 tested, 0.088% active. AID 588819; in the data active = activation above about 19%, passing the limit was not always enough
Target sequence (P11229 whole entry, looked up): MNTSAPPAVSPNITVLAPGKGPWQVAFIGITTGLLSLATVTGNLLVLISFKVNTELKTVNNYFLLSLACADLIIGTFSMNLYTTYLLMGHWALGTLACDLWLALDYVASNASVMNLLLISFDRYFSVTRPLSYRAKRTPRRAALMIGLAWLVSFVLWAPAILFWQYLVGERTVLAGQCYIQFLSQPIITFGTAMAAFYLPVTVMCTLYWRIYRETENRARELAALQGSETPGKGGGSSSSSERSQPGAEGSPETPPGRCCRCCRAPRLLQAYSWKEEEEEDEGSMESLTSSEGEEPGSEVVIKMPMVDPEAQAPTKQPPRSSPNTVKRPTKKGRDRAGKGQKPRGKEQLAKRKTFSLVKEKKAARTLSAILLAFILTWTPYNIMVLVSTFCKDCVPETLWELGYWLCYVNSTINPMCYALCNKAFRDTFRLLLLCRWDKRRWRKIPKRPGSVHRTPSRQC
M1 PAM parental = M1 PAM counterscreen hit in parental CHO-K1 cells | AID 602247 | activation, % at 3 µM | 360,000 tested, 0.02% active | ATP EC20, Fluo-8 calcium fluorescence; 0% at ATP EC20, 100% at ATP max;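 active = activation above the run cutoff, the mean activation of all test compounds plus 3 SD, cut at about 40% in these data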;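 also: peak over basal fluorescence ratio in a 140 s read after ATP addition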
M1 ag = human M1 muscarinic receptor agonism. P11229. CHO-K1 hM1, Fluo-8 calcium fluorescence, agonist mode; 0% DMSO, 100% acetylcholine EC100. activation, % at 3 µM. 360,000 tested, 0.33% active. AID 588814;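 active = activation above the run's mean compound activation plus 3 SD, cut at about 16% in these data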;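 also: peak over basal fluorescence ratio within a 140 s kinetic read after compound addition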
CHRM1 antagonist = blocks human M1 muscarinic receptor; CHO-K1 hM1, Fluo-8 calcium fluorescence, ACh EC80 antagonist; inhibition, % at 3 µM; 360,000 tested, 1.3% active; AID 588852;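 active = percent inhibition above its own plate's cutoff, namely the mean of that plate's compound wells plus 3 SD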;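 also: peak over basal fluorescence ratio during 140 s after agonist addition; 0% = ACh EC80 plus DMSO and 100% = DMSO alone without agonist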
CHO-K1 Ca antag = nonselective inhibitor or artifact in parental CHO-K1 cells; ATP-induced calcium, Fluo-8 fluorescence; inhibition, % at 3 µM; 360,000 tested, 0.6% active; AID 602250;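 active = inhibition above a per-plate cutoff, the plate's mean sample inhibition plus 3 SD, cut at about 24% in these data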;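 also: 0% = DMSO plus EC80 ATP and 100% = DMSO alone without ATP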
M1 ag parental = counter-screen for M1 agonists: effect in parental CHO-K1 cells | Fluo-8 calcium fluorescence; scaled to maximal ATP response, vehicle zero | activation, % at 3 µM | 360,000 tested, 0.48% active; in the data active = activation above about 15%;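 also: untransfected CHO-K1 host cells lacking M1 receptor as counterscreen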
An asterisk follows results filed as active.

SMILES | M1 PAM | M1 PAM parental | M1 ag | CHRM1 antagonist | CHO-K1 Ca antag | M1 ag parental
O=C(NCCSCc1ccccc1)c1ccc(C2SCC(=O)N2Cc2ccccc2)cc1 (centres undefined) | -34.2 | -8.4 | -8.3 | 59.7* | 2.0 | 1.4
CCSc1ncc(Cl)c(C(=O)Nc2ccc(S(=O)(=O)Nc3onc(C)c3C)cc2)n1 | 21.9* | -8.7 | 3.7 | -10.5 | 5.7 | -0.1
Cc1ccc2nc3n(c(=O)c2c1)-c1cc2ccccc2cc1C(=O)NC3Cc1ccc(O)cc1 (centres undefined) | -5.8 | -1.6 | 0.7 | 15.4 | 12.7 | 3.2
CCN(CC)CCCn1c(C)cc2c(c1=O)C(c1cccc(Cl)c1)C(C#N)=C(N)O2 (centres undefined) | -18.8 | 1.4 | -5.5 | 60.2* | 3.2 | 0.0
COc1ccc(C(=O)NNC(=S)NC(=O)c2ccc(OC)cc2)cc1 | -13.4 | 1.0 | 23.4* | 11.4 | 6.3 | 34.2*
O=C(CN1C(=O)N/C(=C\c2ccccc2OCc2ccc(C(=O)O)cc2)C1=O)Nc1ccccc1F | -0.2 | -2.9 | -1.1 | -0.3 | -16.1 | -0.2
O=C(Cc1c(O)c2ccccc2[nH]c1=O)OC1CCCCC1 | 4.6 | -6.1 | -3.1 | -6.2 | 24.5* | -0.5
CCOC(=O)C1CCCN(Cc2cn[nH]c2-c2ccc(F)cc2F)C1 (centres undefined) | 3.9 | 7.8 | 7.7 | -0.5 | 3.7 | 18.1*
CC(=O)Nc1ccc(SCC(=O)Nc2ccccc2-c2ccccc2)cc1 | -4.5 | -10.8 | -2.4 | 7.9 | 29.7* | 1.0
Cc1csc(NC(=O)CSc2nnc(-c3ccoc3C)o2)n1 | 6.3 | 13.4 | -0.9 | -12.9 | -7.3 | 0.3
Fc1cccc(CNc2ncnc3cc(Cl)ccc23)c1F | -15.3 | 4.0 | -3.7 | 23.2 | 22.6 | 15.2*
COc1cc(/C=C2\SC(=S)N(NC(=O)c3cccnc3)C2=O)ccc1O | -6.6 | -6.2 | 1.5 | 26.9* | 19.6 | 4.0
CCOC(=O)c1c(C)[nH]c(C(=O)COC(=O)COc2ccc(OC)cc2)c1C | 6.7 | 17.1 | 3.0 | -6.2 | -1.9 | 16.2*
COC1OC(COCc2ccccc2)C(N)C(OCc2ccccc2)C1OCc1ccccc1 (centres undefined) | -27.6 | 24.5 | -1.9 | 41.7* | -13.8 | 2.9
CCOC(=O)N1CCC(N2CCN(CCC(C)C)C(CCO)C2)CC1 (centres undefined) | -21.4 | 22.4 | -9.0 | 40.9* | -1.0 | 0.8
Cc1c(C(=O)NCC2COc3ccccc3O2)oc2ccc(S(=O)(=O)N3CCOCC3)cc12 (centres undefined) | -7.3 | 0.1 | 1.9 | 34.8* | 13.3 | 5.1
CC1CCCC(NC(=O)CSc2ncccn2)C1C (centres undefined) | 9.9 | -23.0 | -0.1 | -4.2 | 27.0* | -0.9
Cc1ccc(S(=O)(=O)NCc2ccccc2)cc1C(=O)N1CCN(S(=O)(=O)c2ccccc2F)CC1 | -11.3 | -7.7 | -3.9 | 14.4 | 1.6 | 2.7
CC1(C)CC(=O)C(C=NCCN2CCN(C3CC(=O)N(c4cccc(Br)c4)C3=O)CC2)=C(O)C1 (centres undefined) | -1.8 | 7.3 | -2.3 | 7.9 | -12.8 | 3.1
COc1ccccc1CNS(=O)(=O)c1ccc2c(c1)CC(C)N2C(=O)C1CC1 (centres undefined) | -8.4 | 4.7 | 2.5 | 2.6 | -14.8 | 15.0
NC(=O)c1cc(S(=O)(=O)NCCc2ccc(S(N)(=O)=O)cc2)cs1 | -7.7 | 1.6 | -0.2 | 24.2 | -2.9 | 5.8
COc1ccc(NC(=O)CSc2ncccc2C(=O)OC(C)C)cc1OC | -6.8 | -9.5 | -0.8 | 15.0 | 26.9* | 8.6
Cc1cc(C)c2nc(-c3ccccc3)ccc2c1 | 7.0 | 20.8 | -3.5 | -44.3 | -30.1 | 0.6
COc1ccc(C2c3[nH]c4ccccc4c3C[C@H]3C(=O)N(c4ccccc4C(=O)N4CCC[C@H]4C(=O)O)C(=O)N23)cc1 (some centres undefined) | 11.2 | 16.3 | -1.6 | -15.3 | 2.2 | -0.6
CC1CCCN(S(=O)(=O)c2ccc(NC(=O)CNC3CCCC3)cc2)C1 (centres undefined) | -2.1 | 21.6 | -12.3 | -7.3 | -22.7 | 4.2
COc1ccc(NC(=O)C2Cc3c(-c4cccc(C(N)=O)c4)ccnc3O2)cc1OC (centres undefined) | 4.2 | -2.8 | -0.2 | -18.5 | -7.5 | -0.2

Screens: PubChem BioAssay, The Scripps Research Institute Molecular Screening Center
